Data from PubChem BioAssay.

The molecules below were run on XIP peptide (Xip251-270) (assay: compounds binding XIP fragment 251-270 – biochemical, small-molecule microarray, fluorescence 635/667 nm, 0.5 µg/mL protein, primary screen (AID 1183)). Conditions: fluorescence 635 nm, higher = more signal.

| SMILES | composite z-score |
| --- | --- |
| C=C[C@H](COC(C)=O)N(Cc1ccc(OC(C)=O)c(OC)c1)S(=O)(=O)c1ccc(Br)cc1 | 0.713 |
| CCCC[C@H]1OB(O)C[C@H]2C1=C(C)C[C@H]1C(=O)N(Cc3ccccc3)C(=O)[C@H]12 | 0.911 |
| C=C[C@@H](COC(C)=O)N(Cc1ccc([N+](=O)[O-])cc1)S(=O)(=O)c1ccc(Br)cc1 | 0.656 |
| Cc1ccc(S[C@]2(C(=O)NCC(C)C)CC(=O)N(Cc3ccccc3Cl)[C@@H]2c2ccc(CO)cc2)cc1 | -0.313 |
| COCCOC(=O)N1C(=O)[C@@]2(c3cc(C#CCCO)ccc31)[C@H](c1ccccc1OCCO)N1[C@H](c3ccccc3)[C@H](c3ccccc3)OC(=O)[C@H]1[C@@H]2C(=O)N1CCN(c2ncccn2)CC1 | 0.783 |
| COCCCNC(=O)[C@@]1(c2ccc([N+](=O)[O-])cc2)CC(=O)N(CC23CC4CC(CC(C4)C2)C3)[C@@H]1c1ccc(CO)cc1 | 0.697 |
| Cc1cc(C)c(C(O)C2C=CC3C(=O)N(C)C(=O)C3N2Nc2ccccc2)c(C)c1 (stereo unspecified) | 0.794 |
| CCCNC(=O)[C@@H]1c2ccccc2C(=O)N(Cc2ccccc2)[C@H]1c1ccc(CO)cc1 | 0.312 |
| COc1ccc([Si](C)(C)[C@H]2[C@H](CC(=O)N(CCO)Cc3ccccc3)O[C@@]3(C(=O)N(Cc4cccc(N5CCC5=O)c4)c4ccccc43)[C@@H]2C)cc1 | 0.281 |
| COc1ccc([Si](C)(C)[C@@H]2[C@@H](CCn3cc([C@H](O)c4ccccc4)nn3)O[C@]3(C(=O)N(Cc4ccc(N5C(=O)c6cccc7cccc5c67)cc4)c4ccccc43)[C@H]2C)cc1 | 0.182 |
| CCN(CC)c1ccc(N2CC=CC34O[C@@H]5C=CCCOC(=O)C5[C@H]3C(=O)N(CCCCCO)[C@@H]4C2=O)cc1 (stereo partly specified) | -0.782 |
| COCCOC(=O)N1C(=O)[C@@]2(c3cc(C#CCC(C(=O)OC)C(=O)OC)ccc31)[C@H](c1ccccc1OCCO)N1[C@H](c3ccccc3)[C@H](c3ccccc3)OC(=O)[C@H]1[C@@H]2C(N)=O | 0.827 |
| COc1ccc(C(O)C2C=CC3C(=O)N(c4ccccc4)C(=O)C3N2Nc2ccc([N+](=O)[O-])cc2)cc1OCc1ccccc1 (stereo unspecified) | 0.891 |
| O=C1OCC=C[C@H]2OC34C=CCN(c5ccc6ccccc6c5)C(=O)[C@H]3N(CCCO)C(=O)[C@@H]4[C@@H]12 (stereo partly specified) | 1.03 |
| COCCOC(=O)N1C(=O)[C@@]2(c3cc(C#CCNC(N)=O)ccc31)[C@H](C(=O)N1CCc3cc(OC)c(OC)cc3C1)[C@H]1C(=O)O[C@H](c3ccccc3)[C@H](c3ccccc3)N1[C@@H]2c1ccc(OCCO)cc1 | 0.616 |
| O=C(OCCF)C1=CCC(c2cccc(Cl)c2)O1 (stereo unspecified) | 0.0075 |
| CCC[C@@H]1C=C(C(=O)O)[C@H](c2ccc(C)cc2)N1S(=O)(=O)c1ccc(C)cc1 | 0.884 |
| COc1ccc(C#Cc2ccc3c(c2)[C@]2(C(=O)N3)[C@H](C(=O)NC[C@H](O)c3ccccc3)[C@H]3C(=O)O[C@H](c4ccccc4)[C@H](c4ccccc4)N3[C@@H]2c2ccccc2OCCO)cc1 | 0.881 |

| SMILES | composite z-score |
| --- | --- |
| CC1=C2[C@@H](CCc3ccccc3)OB(O)C[C@@H]2n2c(=O)n(-c3ccccc3)c(=O)n2C1 | 0.777 |
| CCOC(=O)C1=C[C@@H](CC)N(S(=O)(=O)c2ccc(C)cc2)[C@H]1c1ccccc1 | 0.208 |
| COc1cc(C(O)C2C=CC3C(=O)N(c4ccccc4)C(=O)C3N2Nc2ccc(C#N)cc2)cc(OC)c1OC (stereo unspecified) | 0.906 |
| COc1ccc(C#Cc2ccc3c(c2)[C@]2(C(=O)N3)[C@H](c3ccc(O)cc3)N3[C@H](c4ccccc4)[C@H](c4ccccc4)OC(=O)[C@H]3[C@@H]2C(=O)NC[C@H](O)c2ccccc2)cc1 | 0.707 |
| COc1ccc(C#Cc2ccc3c(c2)[C@]2(C(=O)N3)[C@H](C(=O)NC[C@H](O)c3ccccc3)[C@H]3C(=O)O[C@H](c4ccccc4)[C@H](c4ccccc4)N3[C@@H]2c2ccc(OCCO)cc2)cc1 | 0.715 |
| C=CCC(OC(C)=O)[C@@H]1[C@@H](N(Cc2cccc3ccccc23)C(=O)c2cccc3ccccc23)c2cc(OCCCO)ccc2N1C(=O)c1ccc2ccccc2n1 (stereo partly specified) | 0.343 |
| COC(=O)[C@@]1(Cc2ccccc2)[C@H]2c3cc(C(=O)N4CCCC4)n(Cc4ccc(C)o4)c3C[C@H]2CN1C(=O)c1ccccc1 | 0.814 |
| CC(C)CNC(=O)[C@@H]1c2ccccc2C(=O)N(Cc2cc(C(F)(F)F)cc(C(F)(F)F)c2)[C@H]1c1ccc(CO)cc1 | -0.308 |
| COC(=O)[C@@]1(Cc2ccc(OC)cc2)[C@H]2c3cc(C(=O)N(C)C)n(Cc4c(OC)[nH]cc(C)c4=O)c3C[C@H]2CN1C(=O)c1ccccc1 | 0.523 |
| O=C1O[C@@H](c2ccccc2)[C@@H](c2ccccc2)N2[C@@H](c3ccc(OCCO)cc3)[C@]3(C(=O)Nc4ccc(C#CC5=CCCCC5)cc43)[C@@H](C(=O)O)[C@H]12 | 0.504 |
| C=C[C@@H](COC(C)=O)N(Cc1ccccc1[N+](=O)[O-])S(=O)(=O)c1ccc(Br)cc1 | 0.387 |
| COC(=O)[C@@]1(Cc2ccc(OC)cc2)[C@H]2c3cc(C(=O)N4CCCC4)n(CCc4c[nH]c5cc(F)ccc45)c3C[C@H]2CN1C(=O)c1ccccc1 | 0.687 |
| COC(=O)c1ccc(C(O)C2C=CC3C(=O)N(c4ccccc4)C(=O)C3N2Nc2ccc(C#N)cc2)o1 (stereo unspecified) | 0.37 |
| COc1c(C)cc(-c2cc3c(c(-c4ccc(Oc5ccccc5)cc4)n2)[Si](C(C)C)(C(C)C)OC3)cc1C | -0.466 |
| COC(=O)[C@@]1(Cc2ccc(F)cc2)[C@H]2c3cc(C(=O)N(C)C)n(CCc4ccccn4)c3C[C@H]2CN1C(=O)c1ccccc1 | 0.234 |
| COCC(=C=CC[C@H](O)c1ccc(OCCO)cc1)C[C@H](O)c1cc(Cl)cc(Cl)c1O | 0.161 |
| CC(C)(C)OC(=O)CC[C@]1(C(=O)N2CCCCC2)N=C(c2ccc(OCCCO)cc2)O[C@H]1c1ccccc1N=[N+]=[N-] | 0.71 |
| CC(C)C(O)C1C=CC2C(=O)N(c3ccccc3)C(=O)C2N1Nc1ccc(C#N)cc1 (stereo unspecified) | 0.748 |
